From PubChem BioAssay (EPA / NIEHS)
Values joined by “and” are separate entries in the source; they are usually repeats but may differ in a detail not shown here. Equal values may be shown once. Active and inactive are the calls of the source. The calls were made as follows: active = hit-call score of the fitted dose curve at least 0.9, where 1 is the maximum; inactive = score below 0.9.

Assay: BSK_SAg_Proliferation: Cell Proliferation Assessment in the BioMAP Diversity Plus: SAg Assay (AID 2283095)
Settings: primary human HUVEC with PBMC
Procedure: BSK_SAg is a cell-based, multiplexed-readout assay that uses umbilical vein endothelium and peripheral blood mononuclear cells, a human vascular primary cell co-culture, with measurements taken at 24 hours after chemical dosing in a 96-well plate.BSK_SAg_Proliferation is an assay component in the BSK_SAg assay. It measures protein content, a form of viability reporter, as detected with absorbance signals by Sulforhodamine staining technology. Data from the assay component BSK_SAg_Proliferation was analyzed into 1 assay endpoint. This assay endpoint, BSK_SAg_Proliferation, was analyzed with bidirectional fitting relative to DMSO as the negative control and baseline of activity. Using a type of viability reporter, measures of total protein for gain or loss-of-signal activity can be used to understand the viability at the cellular-level. Furthermore, this assay endpoint can be referred to as a secondary readout, because this assay has produced multiple assay endpoints where this one serves a viability function. To generalize the intended target to other relatable targets, this assay endpoint is annotated to the cell cycle intended target family, where the subfamily is proliferation.
The levels of cell surface (or secreted, indicated by the prefix "s") biomarker endpoints were measured by ELISA. Overt cytotoxicity to cells in confluent adherent cultures (all systems other than the BT system) was assessed by measuring total protein levels using sulforhodamine B (SRB) staining in parallel cultures at the time of biomarker measurements, indicated as SRB endpoints. For proliferation assays for adherent cell types, individual cell types are cultured at sub-confluence and relative cell numbers quantified by SRB staining at time points optimized for each system (48 h: 3C and CASM3C systems; 72 h: BT and HDF3CGF systems; 96 h: SAg system). SRB was performed by staining cells with 0.1% SRB after fixation with 10% TCA and reading wells at 560 nm.Viability and proliferation of PBMC (T cells) was quantified by Alamar Blue reduction for the SAg and BT systems. For PBMC viability (referred to as PBMC Cytotoxicity within the assay endpoint names), cells were plated (75,000/well in a 96-well plate) and then chemical samples added for 1 h before addition of activators, SEB and TSST-1 (20 ng/mL final concentration each). Cells were incubated for 90 h. Then, Alamar Blue (20 uL/well) (Invitrogen, Cat DAL1100) was added for 6 h, and the plates were read with a fluorescence microplate reader at 546/580 nm (excitation/emission). For PBMC proliferation, cells were plated and activated as above but incubated for only 16 h prior to addition of Alamar Blue. Plates were read after 6 h.

SMILES	outcome	AC50
Cc1ccc([N+](=O)[O-])cc1C	inactive	–
CC(C)(C)OOC(C)(C)C	inactive	–
c1cc2c3c(cccc3c1)CC2	inactive	–
CCC1(c2ccccc2)C(=O)N=C(O)NC1=O (stereo not given)	inactive	–
ClC(Cl)(Cl)c1ccccc1	inactive	–
FC(F)(F)C(F)(C(F)(F)F)C(F)(F)C(F)(F)CC1CO1 (stereo not given)	inactive	–
c1ccc2c(c1)Nc1ccccc1S2	–	20 µM (active)
CCOP(=S)(OCC)SCS(=O)(=O)CC	inactive	–
CCOP(=S)(Oc1ccc([N+](=O)[O-])cc1)c1ccccc1 (stereo not given)	–	22.6 µM (active)
ClC1=C(Cl)C2(Cl)C3C(Cl)C(Cl)CC3C1(Cl)C2(Cl)Cl (stereo not given)	–	7.61 µM (active)
OCC(F)(F)OC(F)(F)C(F)(F)OC(F)(F)C(F)(F)OC(F)(F)F	–	39 µM (active) and 21 µM (active)
Cc1ccc(N)cc1N	inactive	–
CCOP(=S)(OCC)SCSCC	inactive	–
CCCCOCCOP(=O)(OCCOCCCC)OCCOCCCC	inactive	–
CCNc1nc(Cl)nc(NC(C)(C)C)n1	inactive	–
Cc1ccc(O)cc1C	inactive	–
O=S1(=O)OCC2C(CO1)C1(Cl)C(Cl)=C(Cl)C2(Cl)C1(Cl)Cl (stereo not given)	inactive	–
CC(Cl)CN(C)C (stereo not given)	–	20 µM (active)
C=CC(=O)OCC(CC)(COC(=O)C=C)COC(=O)C=C	–	0.587 µM (active)
COC(=O)C(F)(F)C(F)(F)OC(F)(C(F)(F)F)C(F)(F)OC(F)=C(F)F (stereo not given)	inactive	–

SMILES	outcome	AC50
O=c1ssc(Cl)c1Cl	–	1.94 µM (active)
CCC(C)(C)c1ccc(O)cc1	inactive	–
CC(O)C(F)(F)C(F)(F)F (stereo not given)	inactive	–
c1ccc(OP(Oc2ccccc2)Oc2ccccc2)cc1	inactive	–
c1nc[nH]n1	inactive	–
CC(Cl)(Cl)C(=O)O	inactive	–
O=[N+]([O-])c1ccc(Cl)c(Cl)c1	inactive	–
CCOP(=S)(S)OCC	inactive	–
O=C(O)C1C(C(=O)O)C2(Cl)C(Cl)=C(Cl)C1(Cl)C2(Cl)Cl (stereo not given)	inactive	–
CCOP(=S)(NC(C)C)Oc1ccccc1C(=O)OC(C)C (stereo not given)	inactive	–
CCCCc1ccccc1	inactive	–
O=P(Oc1ccccc1)(Oc1ccccc1)Oc1ccccc1	–	32.2 µM (active)
COCCOCCO	inactive	–
CCOS(=O)(=O)OCC	inactive	–
CCCCCCCc1ccc(O)cc1	–	18.8 µM (active)
O=S(=O)(F)C(F)(F)C(F)(F)C(F)(F)C(F)(F)C(F)(F)C(F)(F)C(F)(F)C(F)(F)F	inactive	–
O=C(O)C=CC(F)(C(F)(F)F)C(F)(F)F	inactive	–
OCC(F)(F)OC(F)(F)C(F)(F)OC(F)(F)CO	inactive	–
C=CC(=O)OCC(F)(F)C(F)F	–	13.4 µM (active) and 6.25 µM (active)
O=P1(N(CCCl)CCCl)NCCCO1 (stereo not given)	inactive	–
